Rows were chosen to be rich in hits. Some 10% of all compounds tested hit in one or more screens of this group.
JMJD2A Tudor inh: inhibitors of human JMJD2A Tudor domain; AlphaScreen JMJD2A-Tudor / H3K4me3 peptide binding; 4.4% of 390,000 active; Potency, µM (titrated, usually from 114 µM), actives largely listed as inhibitors; AID 504339; further: nearly all actives have a fitted effect of over 50% in size
CtBP-E1A blk: CtBP/E1A binding inhibition; AlphaScreen GST-E1A/His-CtBP binding, 1536-well; hits give low values; activity change, % (test concentration not listed); 0.49% of 340,000 active; in the data active means activity change below about -65%; inconclusive means mostly about -30% to -63%
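Protein mix (5X: 125 nM each GST-E1A, His-CtBP) was incubated with pinned compound 2 h at 37 deg C in dark, in 50 mM Tris pH 8.0 buffer with 300 mM NaCl. Glutathione donor and nickel acceptor beads followed; AlphaScreen signal read after 1 h.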
G9a inh: inhibitors of human histone lysine methyltransferase G9a; Q96KQ7; G9a H3K9 monomethylation, AlphaScreen, 2 h; Potency, µM (doses to about 102 µM), usual class: inhibitors; 8.8% of 350,000 active; AID 504332; further: nearly all actives have a fitted effect of over 75% in size
Target sequence (Q96KQ7 913-1193 limits assumed): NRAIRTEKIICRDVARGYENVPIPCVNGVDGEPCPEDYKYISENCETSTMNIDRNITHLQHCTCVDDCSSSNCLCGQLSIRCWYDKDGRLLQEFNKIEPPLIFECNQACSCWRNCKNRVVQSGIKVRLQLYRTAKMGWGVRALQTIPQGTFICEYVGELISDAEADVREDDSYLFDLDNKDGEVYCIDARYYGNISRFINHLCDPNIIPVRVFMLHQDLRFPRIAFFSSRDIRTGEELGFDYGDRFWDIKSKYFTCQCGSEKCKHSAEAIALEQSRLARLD
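AlphaScreen detection with an anti-monomethyl H3K9 antibody quantified product after a 2 h room-temperature reaction containing 500 nM biotinylated H3K9 peptide, 20 µM SAM and 20 nM enzyme, which had been preincubated 15 min with compound.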
Six1-Eya2 inh: blocks human Six1 binding to Eya2. Q15475+O00167. AlphaScreen GST-Six1/His-Eya2 binding, biochemical; hits give low values. activity change, % (test concentration not listed). 0.56% of 360,000 active; in the data active means activity change below about -65%; inconclusive means mostly about -30% to -63%
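AlphaScreen with GST-Six1 and His-Eya2 (5X mix: 250 nM and 500 nM), glutathione donor and nickel acceptor beads; buffer 50 mM Tris pH 8.0, 300 mM NaCl, 1 mM TCEP; 1 h at 37 C in the dark.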
HP1b binding inh: inhibitors of HP1-beta chromodomain binding to methylated histone tails; 0.56% of 390,000 active; P83916; AlphaScreen HP1-beta / biotin-H3K9me3 peptide binding; Potency, µM (doses to about 114 µM), most hits filed as inhibitors; further: nearly all actives have a fitted effect of over 70% in size
Target sequence (P83916 whole entry, looked up): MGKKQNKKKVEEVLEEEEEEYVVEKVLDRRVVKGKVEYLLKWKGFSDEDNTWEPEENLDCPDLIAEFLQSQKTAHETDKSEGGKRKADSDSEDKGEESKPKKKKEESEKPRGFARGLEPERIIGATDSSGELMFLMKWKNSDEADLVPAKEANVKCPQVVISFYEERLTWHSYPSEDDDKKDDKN
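HP1-beta protein (50 nM final) preincubated 30 min at room temperature with biotinylated H3(1-18)K9me3 peptide (50 nM) in PBS pH 7.4, 0.01% Tween-20, then compound added for 30 min. AlphaScreen streptavidin donor/nickel chelate acceptor beads (10 ug/mL final), 30 min dark, luminescence read.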
BAZ2B block: BAZ2B (human) inhibition; Q9UIF8; AlphaScreen BAZ2B-H3K14Ac peptide displacement; Potency, µM (highest dose often 114 µM), hits mostly inhibitors; 4.4% of 360,000 active; AID 504333; further: nearly all actives have a fitted effect of over 60% in size
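AlphaScreen displacement: compounds (up to 110uM) incubated 30 min at room temperature with a preformed 50 nM BAZ2B/50 nM biotinylated H3K14Ac peptide complex in PBS pH 7.4 with Tween-20. Donor and acceptor beads at 10 ug/mL final added, 20 min light-protected before reading.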
Each line names hits and unclear results; the compound was inactive in the other large screens. Unless noted, the call rests on the fitted dose curve; in most records, active means well fitted inhibition curve with a large enough effect; inconclusive means small, poorly fitted or top-dose-only effect; inactive means no such curve, though single readings can be large or run the other way.

Cc1cc(C)c(OCCN2C(=O)NC(C)(C)C2=O)c(Cl)c1	none
Fc1ccc(Cn2nnnc2C(c2ccc(Cl)cc2)N2CCSCC2)cc1 (stereo not drawn)	JMJD2A Tudor inh 56µM, G9a inh 50µM
CCOc1c(Cl)cc(C(=O)N(Cc2ccc(N(C)C)cc2)Cc2ccco2)cc1Cl	JMJD2A Tudor inh 13µM, G9a inh inconclusive, BAZ2B block 13µM (no result: CtBP-E1A blk, Six1-Eya2 inh)
COc1ccc(OC)c(/C=c2\sc3nc(-c4cccs4)nn3c2=O)c1	G9a inh 11µM
CCN1C=C(Cc2ccc(OC)cc2)C2=C(C1)C(c1ccc(OC)cc1)C(C#N)=C(N)O2 (stereo not drawn)	JMJD2A Tudor inh inconclusive, G9a inh inconclusive, BAZ2B block 45µM
Cc1ccc(NC(=O)c2ncn[nH]2)cc1	BAZ2B block 50µM
C(=N\N1CCN(C2c3ccccc3-c3ccccc32)CC1)/c1cccnc1	JMJD2A Tudor inh 56µM, CtBP-E1A blk inconclusive, Six1-Eya2 inh inconclusive, HP1b binding inh inconclusive, BAZ2B block 40µM
Cc1ccc2nc(NC(=O)CSc3nccn3Cc3ccc(F)cc3)sc2c1	JMJD2A Tudor inh inconclusive, G9a inh inconclusive, BAZ2B block inconclusive (no result: CtBP-E1A blk, Six1-Eya2 inh)
COc1ccc(N(C(=O)c2ccco2)C(C(=O)NC2CCCC2)c2ccncc2)cc1OC (stereo not drawn)	G9a inh 71µM
COc1ccc(N2CCN(C(=O)c3cc4c(=O)n(Cc5cccs5)ccc4nc3C)CC2)cc1	JMJD2A Tudor inh inconclusive, G9a inh inconclusive, BAZ2B block 50.1µM (no result: CtBP-E1A blk, Six1-Eya2 inh)
CC(C)(C)C1=CC(=O)C(=O)C(C(C)(C)C)=C1	JMJD2A Tudor inh 18µM, G9a inh 1.6µM, HP1b binding inh inconclusive, BAZ2B block 28µM (no result: CtBP-E1A blk)
Cc1ccc(C(=O)c2ccc(C)cc2)cc1	none
CSc1ccc(-c2nc3ccc(C)cn3c2Nc2ccccc2C)cc1	none (no result: CtBP-E1A blk, Six1-Eya2 inh, BAZ2B block)
COc1ccc(-c2cc(=O)c3ccccc3o2)cc1	none
COc1ccc(N2CCN(C(CNC(=O)C(=O)NCC3CCCO3)c3ccco3)CC2)cc1 (stereo not drawn)	G9a inh 32µM
Cc1cn2c(=O)c(S(=O)(=O)NC(C)c3ccccc3)c(C)nc2s1 (stereo not drawn)	none (no result: CtBP-E1A blk, Six1-Eya2 inh)
OC(c1ccccn1)C(O)c1ccccn1 (stereo not drawn)	JMJD2A Tudor inh 50.1µM (no result: G9a inh, BAZ2B block)
CCc1cccc(C)c1NC(=S)NCc1ccc2c(c1)cc(C)n2C	JMJD2A Tudor inh 50µM, G9a inh 40µM, Six1-Eya2 inh inconclusive, BAZ2B block 25µM
Cc1nc2ccccc2c2oc(C(=O)N3CCC(N4CCCCC4)CC3)cc12	G9a inh 70.8µM
CC1Sc2ccc(C(=O)N3CCCC(C(F)(F)F)C3)cc2NC1=O (stereo not drawn)	none
CSc1nsc(SCC(=O)Nc2ccccc2C(=O)O)n1	JMJD2A Tudor inh inconclusive, G9a inh 7.9µM, BAZ2B block inconclusive
Cc1cccc(S(=O)(=O)c2cn(Cc3ccccc3)c3cc(N4CCC(C)CC4)c(F)cc3c2=O)c1	none (no result: CtBP-E1A blk, Six1-Eya2 inh)
CSc1nnc(N2C(=O)C(O)=C(C(=O)c3ccco3)C2c2ccccc2)s1 (stereo not drawn)	JMJD2A Tudor inh inconclusive, G9a inh 40µM, BAZ2B block inconclusive (no result: CtBP-E1A blk)
COc1cccc(CNC(=O)CSC(=S)N2CCCC2)c1	none
CC1CCC(NC(=S)NCCN(C)C)CC1 (stereo not drawn)	JMJD2A Tudor inh 7.9µM, G9a inh 40µM, BAZ2B block 50µM
CC(=O)c1ccc(N=Nc2ccc(C)cc2)cc1	JMJD2A Tudor inh 7.94µM, CtBP-E1A blk inconclusive, G9a inh 7.94µM, Six1-Eya2 inh inconclusive, HP1b binding inh inconclusive, BAZ2B block 7.94µM
CCC(=O)OC1=C(C(C)=O)N(Cc2ccccc2)S(=O)(=O)c2ccccc21	JMJD2A Tudor inh 50µM, G9a inh inconclusive (no result: CtBP-E1A blk, Six1-Eya2 inh)
CC(C)(C)C1CCc2c(sc(NC(=O)c3noc4c3CCCC4)c2C#N)C1 (stereo not drawn)	G9a inh 7.1µM (no result: CtBP-E1A blk, Six1-Eya2 inh)
O=C(CSc1ccsc1[N+](=O)[O-])N1CCN(c2ccccn2)CC1	JMJD2A Tudor inh inconclusive, G9a inh 45µM, BAZ2B block inconclusive
CCOc1cc(/C=N\NC(=O)OC)ccc1OC(=O)c1ccco1	none
C#CCOCCOCCOCCNc1nc(N2CCN(C(=O)Cn3cc(CCCN=C(N)N)nn3)CC2)nc(N2CCN(C(=O)[C@H](CCCCN)n3cc(CCCC)nn3)CC2)n1	BAZ2B block 79µM
COc1cccc(/C=C2\SC(=S)N(CCCC(=O)Nc3cccc(C(=O)O)c3)C2=O)c1	none (no result: JMJD2A Tudor inh, G9a inh, HP1b binding inh, BAZ2B block)
Cc1cccc(N2CCN(C(=O)CCC(=O)N3CC(C)Oc4ccc(C)cc43)CC2C)c1 (stereo not drawn)	JMJD2A Tudor inh inconclusive, G9a inh 45µM, BAZ2B block inconclusive
COc1ccc(C)cc1S(=O)(=O)Nc1cccc(-c2ccc(N3CCCCCC3)nn2)c1	JMJD2A Tudor inh 15.8µM
CC(=O)Nc1ccc(NC(=O)c2cnn(-c3ccccc3)c2C2CCN(C(=O)OC(C)(C)C)CC2)cc1	none (no result: CtBP-E1A blk, Six1-Eya2 inh, BAZ2B block)
N#C/C(=C\C1=C(N2CCOCC2)C(=C\c2ccc(Cl)cc2)/CC1)C(=O)Nc1ccccc1F	G9a inh 10µM, HP1b binding inh inconclusive, BAZ2B block 25µM
CCOc1ccc(C2CC(=O)Nc3nc(SCc4ccccc4C)[nH]c(=O)c32)cc1OC (stereo not drawn)	none (no result: CtBP-E1A blk, Six1-Eya2 inh)
CCc1nnc2c(Nc3cc(OC)c(Cl)cc3OC)nc3ccccc3n12	none (no result: CtBP-E1A blk, Six1-Eya2 inh)
Cc1cccc(N2CCN(S(=O)(=O)c3ccc4oc(=O)c5ncn(C)c5c4c3)CC2)c1C	none (no result: CtBP-E1A blk, Six1-Eya2 inh)
N#C/C(=C/C1=C(N2CCOCC2)C(=C/c2cccc([N+](=O)[O-])c2)/CC1)C(=O)Nc1ccccc1F	JMJD2A Tudor inh inconclusive, HP1b binding inh inconclusive (no result: G9a inh, BAZ2B block)
COc1ccc(OC)c(C2C(C(=O)c3ccco3)=C(O)C(=O)N2CC2CCCO2)c1 (stereo not drawn)	G9a inh 50µM, BAZ2B block inconclusive
Cc1ccc(-n2nc(C)c3c(C)cc(=O)n(CC(=O)Nc4cc(Cl)ccc4C)c32)cc1	none (no result: CtBP-E1A blk, Six1-Eya2 inh)
CCOc1ccccc1Nc1sc(C(=O)c2ccccc2)c(N)c1C(=O)Nc1ccccc1	JMJD2A Tudor inh inconclusive, G9a inh 11µM, BAZ2B block inconclusive (no result: CtBP-E1A blk, Six1-Eya2 inh)
COc1cccc(NC(=O)c2oc3ccccc3c2NC(=O)Cc2cccc(C)c2)c1	none (no result: CtBP-E1A blk, Six1-Eya2 inh)
COc1ccc(-c2nn(-c3ccccc3)cc2C2CC(c3cccs3)=NN2C(=O)CCCC(=O)O)cc1 (stereo not drawn)	G9a inh inconclusive, BAZ2B block 79µM
CC1CCCN(c2ccc(C(=O)Nc3ccc4c(c3)OCO4)cc2[N+](=O)[O-])C1 (stereo not drawn)	JMJD2A Tudor inh inconclusive, CtBP-E1A blk inconclusive, G9a inh 22µM, Six1-Eya2 inh inconclusive, HP1b binding inh inconclusive, BAZ2B block inconclusive
O=C(Nc1nnc2n1CCS2)c1ccc(F)cc1F	JMJD2A Tudor inh 50µM, G9a inh 2.2µM, BAZ2B block 50µM (no result: CtBP-E1A blk, Six1-Eya2 inh)
O=C(OCCN1CCOCC1)c1ccc(OCCN2CCOCC2)cc1	JMJD2A Tudor inh inconclusive, G9a inh 50.1µM
CCC12CN3CC(C)(CN(C1)C3c1c(C)[nH]c3ccccc13)C2=O (stereo not drawn)	JMJD2A Tudor inh inconclusive (no result: CtBP-E1A blk, Six1-Eya2 inh)
COc1ccc(S(=O)(=O)N=Nc2c(O)[nH]c3ccccc23)cc1	G9a inh 3.2µM
